Measurements published in PubChem BioAssay.
Active and inactive are the calls of the source. Unless noted, the rule behind the calls is not given here.

Legend:
[1] = anti-His antibody binders, primary screen, artefact control for SMM control protein annotation, biochemical, small-molecule microarray, 635 nm fluorescence (AID 1128); settings: anti-His Alexa647 antibody binding, higher = more signal;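 note: score merges feature fluorescence with signal-to-noise for each printed compound spot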
[2] = system: Human papillomavirus type 1a E7 protein (residues 1-88); assay: HPV1a E7 small-molecule binders, primary screen, biochemical, small-molecule microarray, residues 1-88, 635 nm (AID 1129); settings: small-molecule microarray binding, fluorescence 635 nm; higher = more signal
[3] = target: Focal adhesion kinase 1 (Homo sapiens) (UniProt Q05397); assay: small-molecule microarray binders of FAK, primary screen, biochemical, 635/667 nm fluorescence, BSA, DTT (AID 1130); settings: PTK2 binding, 635 nm fluorescence, higher = more signal;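 note: composite of spot emission at 667 nm and signal to noise over triplicate slides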
[4] = system: Fibrinogen (Alexa647-labelled); assay: fibrinogen binders on compound microarrays, profiling panel, artefact control for SMM control-protein annotation, biochemical, small-molecule microarray, 635/667 nm fluorescence (AID 1131); settings: fibrinogen-A647 binding fluorescence, higher = more signal;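 note: z-score merges 667 nm fluorescence with per-spot signal-to-noise over triplicate slides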
[5] = target: Follistatin (Homo sapiens) (UniProt P19883); assay: follistatin binders on small-molecule microarrays, primary screen, biochemical, small-molecule microarray, 635/667 nm fluorescence (AID 1132); settings: FST binding, 635 nm fluorescence, higher = more signal
[6] = target: Fibroblast growth factor 2 (Homo sapiens) (UniProt P09038); assay: FGF2 binders on small-molecule microarrays, primary screen, biochemical, small-molecule microarray, 635/667 nm fluorescence (AID 1133); settings: small-molecule microarray binding, FGF2, fluorescence 635/667; higher = more signal
[7] = mitochondrial membrane potential change in A549 cells, profiling panel, cell-based, JC-1 fluorescence, basal, 24 h, 100 nL (AID 1138); settings: higher = more signal;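 note: A549 lung adenocarcinoma cells under basal conditions with no added stimulus; test concentration not given here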
Lefty1 = Lefty1 binders on small-molecule microarrays, primary screen, biochemical, small-molecule microarray, 635/667 nm fluorescence (AID 1139); settings: small-molecule microarray binding, fluorescence 635/667; higher = more signal
[8] = system: wheat germ agglutinin (Triticum aestivum), Alexa647-labelled; assay: wheat germ agglutinin binders on compound microarrays, profiling panel, artefact control for SMM control-protein annotation, biochemical, small-molecule microarray, 635/667 nm fluorescence (AID 1140); settings: WGA-A647 binding, 635 nm fluorescence, higher = more signal;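 note: score merges 667 nm feature emission with signal to noise over triplicate slides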
[9] = target: Luciferin 4-monooxygenase (Photinus pyralis) (UniProt P08659); assay: firefly luciferase enzyme inhibitors, primary screen, biochemical, luminescence, purified enzyme, 2006 set (AID 1141); settings: SteadyGlo luminescence, 30 min, higher = more signal, called active from +8 up or from −8 down;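 note: cell-free assay with purified firefly luciferase at 100 ng per well in PBS; test concentration not given here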
[10] = system: Wnt5a (protein binding on small-molecule microarray); assay: Wnt5a binders on small-molecule microarray, primary screen, biophysical, 635/667 nm fluorescence (AID 1142); settings: 635 nm fluorescence, higher = more signal;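 note: fluorescence read at 667 nm with signal to noise per printed feature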
[11] = cell viability in Huh7 cells, primary screen, cytotoxicity control for HCV replication inhibitor project, CellTiter-Glo luminescence, basal, 48 h (AID 1143); settings: Huh7 HCV replicon, higher = more signal, called active from +8 up or from −8 down;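 note: Huh7 hepatoma cells carrying a hepatitis C replication reporter with no stimulus; test concentration not given here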
[12] = P. aeruginosa biofilm formation inhibitors, primary screen, PAO1 strain, BacTiter-Glo luminescence, LB-PBS (AID 1144); settings: 12 h, higher = more signal
[13] = CREB reporter modulators without forskolin, primary screen, cell-based, PC12, CRE-LacZ reporter, unstimulated (AID 1145); settings: no forskolin, luminescence, 4.5 h, higher = more signal, called active from +8 up or from −8 down
[14] = CREB reporter modulators under forskolin, primary screen, cell-based, PC12, CRE-LacZ reporter, forskolin-stimulated (AID 1146); settings: luminescence, 4.5 h, higher = more signal, called active from +8 up or from −8 down;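 note: PC12 cells with 6xCRE LacZ reporter stimulated by forskolin 10 µM; beta-galactosidase reporter signal reflecting CREB driven transcription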
[15] = target: Streptavidin (Streptomyces avidinii) (UniProt P22629); assay: streptavidin binders on small-molecule microarray, primary screen, artefact control for SMM compound annotation, biophysical, 635/667 nm fluorescence (AID 1147); settings: streptavidin binding, higher = more signal;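 note: signal reflects streptavidin binding to arrayed compounds as a control protein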
[16] = small-molecule binders of probe aInhba, primary screen, biochemical, small-molecule microarray, 635/667 nm fluorescence (AID 1148); settings: higher = more signal;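 note: score merges 667nm spot fluorescence with signal-to-noise for antibody binding to printed compounds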
Torsin-1A (Homo sapiens) [17] = target: Torsin-1A (Homo sapiens) (UniProt O14656); assay: torsin A binders from cell lysate, primary screen, small-molecule microarray, wild-type, 635/667 nm (AID 1149); settings: COS7 hTOR1A-WT lysate, 635 nm fluorescence, higher = more signal
Torsin-1A (Homo sapiens) [18] = target: Torsin-1A (Homo sapiens) (UniProt O14656); assay: small-molecule binders of mutant TOR1A in lysate, primary screen, cell lysate, small-molecule microarray, COS7 lysate, 635/667 nm fluorescence (AID 1150); settings: COS7 hTOR1A mutant lysate, 635 nm fluorescence, higher = more signal;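 note: score pools 667 nm emission and signal to noise measuring lysate protein binding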
[19] = system: Sonic hedgehog protein (Shh); assay: small-molecule binders of Shh protein, primary screen, biochemical, small-molecule microarray, 635/667 nm fluorescence (AID 1151); settings: small-molecule microarray binding, 635 nm fluorescence; higher = more signal;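 note: Shh protein binding to compounds spotted on small-molecule microarray slides; score combines spot fluorescence intensity with signal-to-noise across triplicate slides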

Chain of Torsin-1A (Homo sapiens) (O14656 whole entry, looked up): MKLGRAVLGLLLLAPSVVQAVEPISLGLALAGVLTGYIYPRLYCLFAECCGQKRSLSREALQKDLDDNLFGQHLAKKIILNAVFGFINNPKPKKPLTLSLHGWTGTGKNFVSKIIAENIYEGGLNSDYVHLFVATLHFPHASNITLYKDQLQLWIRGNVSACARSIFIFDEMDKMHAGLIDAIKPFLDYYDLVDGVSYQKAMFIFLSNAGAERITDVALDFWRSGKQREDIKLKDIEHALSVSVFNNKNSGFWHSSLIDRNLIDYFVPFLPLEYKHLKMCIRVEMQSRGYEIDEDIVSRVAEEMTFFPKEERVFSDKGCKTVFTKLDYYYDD
Chain of Follistatin (Homo sapiens) (P19883 whole entry, looked up): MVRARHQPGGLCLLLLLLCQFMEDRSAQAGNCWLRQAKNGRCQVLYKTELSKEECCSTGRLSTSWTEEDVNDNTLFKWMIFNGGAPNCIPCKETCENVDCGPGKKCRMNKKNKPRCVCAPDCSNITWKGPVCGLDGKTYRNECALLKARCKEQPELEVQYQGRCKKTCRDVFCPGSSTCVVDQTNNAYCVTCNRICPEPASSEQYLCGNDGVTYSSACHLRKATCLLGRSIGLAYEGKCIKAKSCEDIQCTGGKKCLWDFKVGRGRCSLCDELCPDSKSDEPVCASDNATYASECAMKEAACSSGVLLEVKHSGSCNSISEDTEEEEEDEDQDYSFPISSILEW
Chain of Fibroblast growth factor 2 (Homo sapiens) (P09038 whole entry, looked up): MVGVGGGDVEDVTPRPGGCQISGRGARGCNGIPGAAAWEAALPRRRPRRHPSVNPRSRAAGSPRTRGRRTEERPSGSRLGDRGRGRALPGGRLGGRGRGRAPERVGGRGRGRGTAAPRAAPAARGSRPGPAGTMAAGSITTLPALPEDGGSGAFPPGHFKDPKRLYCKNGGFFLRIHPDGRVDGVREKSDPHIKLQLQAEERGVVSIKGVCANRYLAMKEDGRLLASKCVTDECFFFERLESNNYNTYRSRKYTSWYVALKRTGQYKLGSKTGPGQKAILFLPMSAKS
Chain of Streptavidin (Streptomyces avidinii) (P22629 whole entry, looked up): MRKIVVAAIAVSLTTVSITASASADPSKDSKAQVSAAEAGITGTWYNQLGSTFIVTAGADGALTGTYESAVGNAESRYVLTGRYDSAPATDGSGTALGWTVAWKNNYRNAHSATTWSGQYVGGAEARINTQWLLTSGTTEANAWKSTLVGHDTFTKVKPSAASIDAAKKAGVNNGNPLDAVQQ
Chain of Luciferin 4-monooxygenase (Photinus pyralis) (P08659 whole entry, looked up): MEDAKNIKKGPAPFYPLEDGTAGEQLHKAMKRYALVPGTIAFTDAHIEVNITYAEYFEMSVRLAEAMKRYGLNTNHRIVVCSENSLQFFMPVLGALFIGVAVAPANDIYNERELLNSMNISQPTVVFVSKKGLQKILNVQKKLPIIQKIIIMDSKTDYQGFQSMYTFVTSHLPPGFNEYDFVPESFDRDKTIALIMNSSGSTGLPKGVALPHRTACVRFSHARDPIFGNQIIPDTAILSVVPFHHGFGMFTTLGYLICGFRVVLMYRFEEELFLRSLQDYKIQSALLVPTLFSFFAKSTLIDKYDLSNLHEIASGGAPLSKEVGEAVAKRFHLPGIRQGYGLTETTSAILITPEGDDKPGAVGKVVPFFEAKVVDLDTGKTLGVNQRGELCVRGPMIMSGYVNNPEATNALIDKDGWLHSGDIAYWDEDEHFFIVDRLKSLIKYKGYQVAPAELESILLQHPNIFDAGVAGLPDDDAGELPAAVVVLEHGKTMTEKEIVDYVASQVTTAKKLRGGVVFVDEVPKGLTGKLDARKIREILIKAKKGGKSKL
Chain of Focal adhesion kinase 1 (Homo sapiens) (Q05397 whole entry, looked up): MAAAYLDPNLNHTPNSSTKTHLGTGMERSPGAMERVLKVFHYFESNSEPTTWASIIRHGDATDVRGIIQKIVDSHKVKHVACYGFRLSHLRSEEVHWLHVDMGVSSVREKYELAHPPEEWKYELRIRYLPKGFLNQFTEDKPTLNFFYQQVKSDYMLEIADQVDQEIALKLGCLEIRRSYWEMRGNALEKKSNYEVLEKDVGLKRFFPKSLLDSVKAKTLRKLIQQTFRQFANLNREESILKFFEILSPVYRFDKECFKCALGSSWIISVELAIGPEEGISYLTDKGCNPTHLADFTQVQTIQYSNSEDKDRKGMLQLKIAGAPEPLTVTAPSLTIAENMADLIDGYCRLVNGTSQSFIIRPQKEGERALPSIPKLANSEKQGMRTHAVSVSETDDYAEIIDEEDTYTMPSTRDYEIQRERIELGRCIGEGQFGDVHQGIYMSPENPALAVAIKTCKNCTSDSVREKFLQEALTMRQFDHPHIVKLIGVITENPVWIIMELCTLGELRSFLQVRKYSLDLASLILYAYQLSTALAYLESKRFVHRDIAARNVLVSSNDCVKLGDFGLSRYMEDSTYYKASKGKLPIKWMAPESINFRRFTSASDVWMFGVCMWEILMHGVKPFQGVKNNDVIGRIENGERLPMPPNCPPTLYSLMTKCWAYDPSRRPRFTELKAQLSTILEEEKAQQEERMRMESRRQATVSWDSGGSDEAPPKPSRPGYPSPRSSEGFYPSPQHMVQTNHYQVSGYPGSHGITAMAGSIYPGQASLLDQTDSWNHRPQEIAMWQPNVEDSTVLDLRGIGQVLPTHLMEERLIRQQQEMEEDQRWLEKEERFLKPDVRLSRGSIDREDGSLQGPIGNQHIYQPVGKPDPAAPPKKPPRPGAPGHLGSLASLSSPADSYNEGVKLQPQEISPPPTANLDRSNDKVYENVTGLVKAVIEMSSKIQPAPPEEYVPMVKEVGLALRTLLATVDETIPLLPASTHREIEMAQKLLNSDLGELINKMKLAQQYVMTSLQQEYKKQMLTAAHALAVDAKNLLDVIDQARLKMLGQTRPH

SMILES	composite z-score [1]	composite z-score [2]	composite z-score [3]	composite z-score [4]	composite z-score [5]	composite z-score [6]	z-score [7]	composite z-score (Lefty1)	composite z-score [8]	z-score [9]	composite z-score [10]	z-score [11]	z-score [12]	z-score [13]	z-score [14]	composite z-score [15]	composite z-score [16]	composite z-score (Torsin-1A (Homo sapiens) [17])	composite z-score (Torsin-1A (Homo sapiens) [18])	composite z-score [19]
Cc1c(NC(=O)/C(C#N)=C/C=C/c2ccccc2[N+](=O)[O-])c(=O)n(-c2ccccc2)n1C	0.526	0.876	1.01	0.867	0.771	0.334	0.511	0.557	0.154	-4.64 (inactive)	-0.145	-3.01 (inactive)	0.365 (inactive)	-0.0243 (inactive)	25.4 (active)	0.293	-0.176	0.185	0.331	0.844
CCOC(=O)C1=CC[C@@H](c2cc(Cl)ccc2Cl)N(S(=O)(=O)c2ccc(C)cc2)[C@H]1c1ccc(OC)cc1	-0.128	-0.199	0.262	-1.17	0.258	-0.413	0.581	-0.526	0.0203	0.953 (inactive)	1.11	-4.08 (inactive)	0.42 (inactive)	0.472 (inactive)	-0.555 (inactive)	0.0102	0.482	0.234	0.42	0.172
C=CCOC(=O)[C@@H]1[C@H]2C(=O)O[C@H](c3ccccc3)[C@H](c3ccccc3)N2[C@H](c2ccc(OCCOC(=O)[C@H]3C[C@H]4C(=O)N[C@@H](CCCCNC(C)=O)C(=O)N4[C@H]3c3cccc(OCCO)c3)cc2)[C@@]12C(=O)Nc1ccc(I)cc12	1.98	1.19	0.323	0.777	1.43	1.45	-1.11	1.28	-0.045	-0.662 (inactive)	0.218	-0.495 (inactive)	-0.929 (inactive)	-0.256 (inactive)	0.215 (inactive)	0.356	-0.0313	1.01	0.495	1.89
C[N+](C)(C)CCCC[C@@H]1NC(=O)[C@@H]2C[C@H](C(=O)O)[C@H](c3ccc(O)cc3)N2C1=O	-0.613	-1.65	-0.975	-1.21	-0.493	-0.27	-0.264	0.0501	0.213	-0.516 (inactive)	-0.535	0.462 (inactive)	-0.771 (inactive)	0.0043 (inactive)	0.563 (inactive)	-1.08	-0.103	-1.07	-0.909	-0.0334
COc1ccc([Si](C)(C)[C@H]2[C@H](CCn3cc([C@H](O)c4ccccc4)nn3)O[C@@]3(C(=O)N(Cc4ccc(N5CCC5=O)cc4)c4ccccc43)[C@@H]2C)cc1	0.814	0.578	-0.441	-0.116	1.25	1.47	0.527	1.18	0.264	0.465 (inactive)	0.826	-3.89 (inactive)	0.572 (inactive)	0.31 (inactive)	-1.05 (inactive)	-0.503	-0.128	0.441	0.489	1.83
COCCCNC(=O)[C@@]1(Sc2ccc(C)cc2)CC(=O)N(C2Cc3ccccc3C2)[C@@H]1c1ccc(CO)cc1I	-0.961	-1.01	-1.01	-1.07	-1.01	-1.19	0.314	-1.68	-0.0708	0.553 (inactive)	-0.572	-0.712 (inactive)	-0.141 (inactive)	0.0909 (inactive)	0.555 (inactive)	-0.962	-0.157	-0.475	-1.29	-0.59
O=C1OCCC=C[C@H]2OC34C=CCN(c5ccc(Cl)cc5)C(=O)[C@H]3N(CCCCCO)C(=O)[C@@H]4C12 (stereo not given in full)	3.41	-0.457	-0.226	-0.929	-0.514	-0.297	2.6	-0.314	-0.21	-1.31 (inactive)	-0.244	-0.091 (inactive)	-0.622 (inactive)	0.187 (inactive)	-0.382 (inactive)	-0.654	-0.0986	0.0095	1.05	0.58
CCCCN1CC=CC23O[C@@H]4/C=C\CCC(C)OC(=O)C4[C@H]2C(=O)N(CCCCCCO)[C@@H]3C1=O (stereo not given in full)	0.539	0.0554	-0.266	-1.22	-0.454	-0.668	0.376	-0.74	-0.465	-0.393 (inactive)	0.0569	0.745 (inactive)	-0.72 (inactive)	0.61 (inactive)	-0.0292 (inactive)	-0.519	-0.239	1.08	2.16	-0.57
O=C1O[C@@H](c2ccccc2)[C@@H](c2ccccc2)N2[C@@H](c3ccccc3OCCO)[C@]3(C(=O)Nc4ccc(C#CCCO)cc43)[C@@H](C(=O)Nc3nc4ccccc4s3)[C@H]12	2.3	1.21	0.487	0.956	1.33	0.737	-2.04	1.55	1.23	-0.778 (inactive)	0.559	-0.975 (inactive)	-0.562 (inactive)	-0.671 (inactive)	0.308 (inactive)	1.39	0.269	0.515	0.585	1.36
